These results are taken from PubChem BioAssay (Tox21).

Inconclusive results are not listed. Where a call stands in place of a potency, no number is given. Unmarked numbers belong to inactive results. Activity calls are given as the source filed them. Calls follow the shape of the dose curve; as a rule, active = well fitted cell-killing curve with a large enough effect in the repeat runs; inconclusive = weak or mixed curves, or effect the other way; inactive = flat fitted curve, though single readings scatter.

A short description of the first assay: cAMP Responsive Elements (CRE) small molecule antagonists, cell-based qHTS assay: qHTS cell viability counter screen (AID 2060913). Also: nearly all actives have a fitted effect of over 40% in size. The note with it: CRE-bla HEK293T viability, CellTiter-Glo luminescence, 5 h; series mostly up to 92.4 µM. The procedure, abridged:
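Cytotoxicity counter screen multiplexed with the CRE-bla antagonist read: HEK293T cells in DMEM with dialyzed FBS and 25 mM HEPES were treated 3 hrs under 0.25 uM final NKH477, then viability measured by CellTiter-Glo luminescence.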
In the case of `C=CC(=O)OCCN(CC)CC`, the Potency entry is “inactive”.

With `Cc1nc(-c2ccc(Cl)cc2)oc1COC(C)(C)C(=O)O`, the Potency result was “inactive”.

As to `Cc1ccc(CO)cc1`, the Potency entry is “inactive”.

For the compound `CC(C)=CCC[C@@](C)(O)[C@H]1CC=C(C)CC1`, the Potency result is “inactive”.

`CCCCCCCCCOCC1CO1` (stereo not given): the Potency result is “inactive”.

Take `CC1=CC=C(C(C)C)CC1`: the Potency result is “inactive”.

Regarding `N#Cc1cc(NC(=O)C(=O)O)c(Cl)c(NC(=O)C(=O)O)c1`, the Potency result was “inactive”.

As for `CCNC(=O)/C=C/c1cccc(Br)c1`, the Potency result is “inactive”.

`CC(CCO)CC(C)(C)C` (stereo not given): the Potency result was “inactive”.

Regarding `N#CCCOCCOCCC#N`, the Potency result is “inactive”.

Take `CC1(COc2ccc(CC3SC(=O)NC3=O)cc2)CCCCC1` (stereo not given): the Potency entry was “inactive”.

Consider `CCC(=O)OCc1ccccc1`, for which the Potency result is “inactive”.

Turning to `O=C(O)COCC(=O)O`, the Potency entry is “inactive”.

For `O=C(Oc1ccccc1)c1ccc(O)cc1`, the Potency entry was “inactive”.

Take `CC(=O)OC(C(=O)c1ccccc1)c1ccccc1` (stereo not given): the Potency result was “inactive”.

Consider `CC1=C(C(=O)O)N2C(=O)[C@@H](NC(=O)[C@H](N)C3=CCC=CC3)[C@H]2SC1`, for which the Potency entry was “inactive”.

As for `O=C(O)CCC(=O)O`, the Potency entry is “inactive”.

For the compound `Cc1ccc(C=O)cc1`, the Potency entry was “inactive”.

`COc1ccc(C#N)cc1`: the Potency entry was “inactive”.

With `CCNc1ccccc1`, the Potency entry was “inactive”.

`COCCc1ccccn1`: the Potency entry is “inactive”.

As to `C[Si](O[Si](C)(C)C)O[Si](C)(C)C`, the Potency entry was “inactive”.

Consider `O=C(O)/C=C/c1ccc(O)c(O)c1`, for which the Potency result was “inactive”.

For `O=c1[nH]cnc2ccccc12`, the Potency entry was “inactive”.

For the compound `Oc1ccc(-c2ccc(O)cc2)cc1`, the Potency entry was “inactive”.

Take `O=Cc1ccc(Cl)c([N+](=O)[O-])c1`: the Potency result is “inactive”.

In the case of `CCCN[C@H]1CCc2nc(N)sc2C1`, the Potency entry was “inactive”.

Consider `Cn1c(=O)c2c(ncn2CC(=O)O)n(C)c1=O`, for which the Potency result is “inactive”.

With `COc1cc(OC)cc(OC)c1`, the Potency entry was “inactive”.

For `CC(=O)OC1C2(C)CCC(C2)C1(C)C` (stereo not given), the Potency entry was “inactive”.

Consider `CCCCCCCC/C=C\CCCCCCCC(=O)OCCCC`, for which the viability change, negative = cytotoxic was -0.67% [at 18.9 µM].

For `O=[N+]([O-])c1ccc(F)cc1F`, the Potency result is “inactive”.

For the compound `CCCCCCCCN(C)CCCCCCCC`, the Potency result was “inactive”.

For the compound `COc1ccc(Br)c(C)c1`, the Potency entry is “inactive”.

Regarding `CC(C)NC(=O)c1ccc(C=O)cc1`, the Potency entry was “inactive”.

As to `C[N+](C)(C)CCCCCC[N+](C)(C)C`, the Potency result is “inactive”.

On to `O=C1CCc2ccccc2O1`, for which the Potency entry is “inactive”.

For the compound `Clc1ccccc1CN1CCc2sccc2C1`, the Potency entry was “inactive”.

Turning to `C/C=C/C=C/C(=O)O`, the Potency entry is “inactive”.

Turning to `CS(=O)(=O)OCCCCOS(C)(=O)=O`, the Potency entry was “inactive”.

A further assay is described as follows: cAMP Responsive Elements (CRE) small molecule agonists, cell-based qHTS assay: qHTS cell viability counter screen (AID 2060914).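 Also: viability read after 3 h of compound exposure; nearly all actives have a fitted effect of over 50% in size.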 The note with it: CRE-bla HEK293T viability, CellTiter-Glo luminescence, 5 h; series mostly up to 92.4 µM. The procedure, abridged:
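Cells are seeded and incubated 18 h, treated with compounds in DMSO for 3 h, read for the bla reporter, then given CellTiter-Glo; luminescence is measured after 30 min at room temperature.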
As for `C=CC(=O)OCCN(CC)CC`, the Potency entry was “inactive”.

In the case of `Cc1nc(-c2ccc(Cl)cc2)oc1COC(C)(C)C(=O)O`, the Potency entry is “inactive”.

For the compound `Cc1ccc(CO)cc1`, the Potency entry is “inactive”.

Take `CC(C)=CCC[C@@](C)(O)[C@H]1CC=C(C)CC1`: the Potency result was “inactive”.

`CCCCCCCCCOCC1CO1` (stereo not given): the Potency entry is “inactive”.

In the case of `CC1=CC=C(C(C)C)CC1`, the Potency result was “inactive”.

`N#Cc1cc(NC(=O)C(=O)O)c(Cl)c(NC(=O)C(=O)O)c1`: the Potency result is “inactive”.

On to `CCNC(=O)/C=C/c1cccc(Br)c1`, for which the Potency result is “inactive”.

Take `CC(CCO)CC(C)(C)C` (stereo not given): the Potency entry is “inactive”.

With `N#CCCOCCOCCC#N`, the Potency result was “inactive”.

Consider `CC1(COc2ccc(CC3SC(=O)NC3=O)cc2)CCCCC1` (stereo not given), for which the Potency entry is “inactive”.

In the case of `CCC(=O)OCc1ccccc1`, the Potency entry is “inactive”.

For `O=C(O)COCC(=O)O`, the Potency result was “inactive”.

Consider `O=C(Oc1ccccc1)c1ccc(O)cc1`, for which the Potency entry is “inactive”.

Consider `CC(=O)OC(C(=O)c1ccccc1)c1ccccc1` (stereo not given), for which the Potency entry is “inactive”.

Turning to `CC1=C(C(=O)O)N2C(=O)[C@@H](NC(=O)[C@H](N)C3=CCC=CC3)[C@H]2SC1`, the Potency entry was “inactive”.

Take `O=C(O)CCC(=O)O`: the Potency entry was “inactive”.

As to `Cc1ccc(C=O)cc1`, the Potency entry is “inactive”.

Consider `COc1ccc(C#N)cc1`, for which the Potency result was “inactive”.

Take `CCNc1ccccc1`: the Potency result is “inactive”.

With `COCCc1ccccn1`, the Potency entry is “inactive”.

On to `C[Si](O[Si](C)(C)C)O[Si](C)(C)C`, for which the Potency result is “inactive”.

As to `O=C(O)/C=C/c1ccc(O)c(O)c1`, the Potency result was “inactive”.

Turning to `O=c1[nH]cnc2ccccc12`, the Potency result was “inactive”.

Take `Oc1ccc(-c2ccc(O)cc2)cc1`: the Potency entry is “inactive”.

Consider `O=Cc1ccc(Cl)c([N+](=O)[O-])c1`, for which the Potency result was “inactive”.

Take `CCCN[C@H]1CCc2nc(N)sc2C1`: the Potency result was “inactive”.

For `Cn1c(=O)c2c(ncn2CC(=O)O)n(C)c1=O`, the Potency result is “inactive”.

Take `COc1cc(OC)cc(OC)c1`: the Potency result is “inactive”.

Take `CC(=O)OC1C2(C)CCC(C2)C1(C)C` (stereo not given): the Potency result was “inactive”.

As to `CCCCCCCC/C=C\CCCCCCCC(=O)OCCCC`, the activity change, negative = cytotoxicity was -19.4% [at 18.9 µM].

Take `O=[N+]([O-])c1ccc(F)cc1F`: the Potency entry was “inactive”.

As to `CCCCCCCCN(C)CCCCCCCC`, the Potency entry is “inactive”.

Consider `COc1ccc(Br)c(C)c1`, for which the Potency entry was “inactive”.

On to `CC(C)NC(=O)c1ccc(C=O)cc1`, for which the Potency result is “inactive”.

`C[N+](C)(C)CCCCCC[N+](C)(C)C`: the Potency result was “inactive”.

`O=C1CCc2ccccc2O1`: the Potency entry is “inactive”.

As for `Clc1ccccc1CN1CCc2sccc2C1`, the Potency entry was “inactive”.

For the compound `C/C=C/C=C/C(=O)O`, the Potency result is “inactive”.

With `CS(=O)(=O)OCCCCOS(C)(=O)=O`, the Potency entry is “inactive”.
